Pf growth 48h: P. falciparum growth inhibition at 48 hours (one generation) | Potency, µM (titrated, usually from 28.7 µM), actives largely listed as inhibitors | 310,000 tested, 5.9% active | P. falciparum luciferase growth in erythrocytes, 48 h | AID 504832
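Luminescence readout; reporter = integrated firefly luciferase in P. falciparum. RBC culture at 2% hematocrit, 0.1% parasitemia final, 37 C/5% CO2; decreased signal taken as growth inhibition.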
Shiga inhibitor: inhibitors of Shiga toxin in Vero cells. inhibition, % at 38.7 µM. 290,000 tested, 9.2% active. Vero cells, Shiga toxin protein synthesis inhibition reporter. AID 2315; in the data active = inhibition mostly above about 28%, no sharp cut-off; inactive = mostly below about 43%
Pf growth 96h: P. falciparum growth inhibition at 96 hour, primary screen for plastid delayed-death inhibitors | P. falciparum luciferase reporter growth, 96 h | Potency, µM (titrated, usually from 28.7 µM), hits mostly inhibitors | 320,000 tested, 6.9% active | AID 504834
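Compounds incubated with erythrocytes infected by luciferase-expressing P. falciparum (2% hematocrit, 0.05% parasitemia final) for 96 hours, 37 C in 5% CO2. Growth inhibition scored as decreased luciferase luminescence.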
HCMV inh: human cytomegalovirus inhibition. HFF cells, HCMV-luciferase reporter, 72 h; active compounds read low. activity change, negative = inhibition, % at 57.5 µM. 410,000 tested, 4.5% active; in the data active = activity change below about -60%; inconclusive = no clear call, values can overlap the other calls; inactive = above about -39%
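Two-dose cell screen: HFF monolayers treated with compounds and infected with luciferase-expressing HCMV at 1 PFU/cell, 72 h at 37C, then lysed for luciferase measurement.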
HCV inh: inhibitors of hepatitis C virus infection; AID 651820; Huh7.5.1 HCVcc-Cre infection, luciferase reporter, 44 h; 340,000 tested, 3.4% active; Potency, µM (series often up to 41.8 µM), most hits filed as inhibitors
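Reporter virus HCVcc-Cre (~0.5 moi) infects cells exposed to compound; seeding density 1,000 cells/well with 4 h settling beforehand. Luminescence, 15 sec read, taken 44 h post-infection following a 15 min RT substrate incubation.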
Cycloheximide cs: counter-screen hit for Shiga toxin inhibitors, cycloheximide; cell reporter, cycloheximide protein synthesis inhibition counterscreen; max response, %; 300,000 tested, 12% active; in the data active = max response mostly above about 13%, no sharp cut-off; inactive = mostly below about 14%; also: read at 38.3 µM for the half of the compounds with a filed dose
Hits are given with their value; – = inactive; ? = inconclusive; · = no result shown; [ ] = remark or other dose. Hits are enriched below; roughly 21% of the tested compounds scored in any of these assays. Unless noted, calls follow the shape of the dose curve; as a rule, active = well fitted inhibition curve with a large enough effect; inconclusive = small, poorly fitted or top-dose-only effect, or another doubt; inactive = no such curve, though single readings can be large or run the other way.

SMILES | Pf growth 48h | Shiga inhibitor | Pf growth 96h | HCMV inh | HCV inh | Cycloheximide cs
O=C(N/N=C\c1cc(Br)ccc1O)c1ccc(S(=O)(=O)N2CCCCC2)cc1 | 5.2µM | – | – | -100 | 3.5µM | –
COc1ccc2c(c1)c1c(c(=O)n(-c3cccc(C)c3)c(=O)n1CC(=O)N1CCCC1)n2C | · | · | · | – | · | ·
O=C1Nc2ccccc2C1(c1ccccc1)c1ccccc1 | ? | – | ? | – | ? | –
O=C(Nc1ncc(Cl)cn1)c1cccs1 | · | 59 | – | – | – | 45
CSc1ccc(CNc2ccc(Cl)cc2)cc1 | – | 79.3 | – | – | – | 26.7
O=S(=O)(NC1c2cccc3cccc(c23)C1Sc1ncccn1)c1ccc(Cl)cc1 (stereo not drawn) | ? | – | – | -72 | ? | –
COc1ccc(C2CC(c3ccc(OC)cc3O)=NN2C(=O)c2ccccc2)cc1 (stereo not drawn) | –[0.00184 µM] | – | ? | – | – | –
COc1ccc2oc(C(=O)N3CCCc4ccccc43)c(C)c2c1 | ? | · | – | – | ? | ·
O=C(CN1CCN(C(=O)c2ccco2)CC1)Nc1ccccc1 | – | – | – | – | – | –
O=c1c2c3c(sc2n(Cc2cc(=O)n4ccccc4n2)c(=O)n1-c1ccccc1)CCC3 | · | · | · | – | · | ·
Cc1cc(OC(C)C(=O)Nc2ccccc2C(=O)N2CCCC2)ccc1Cl (stereo not drawn) | – | – | – | – | · | –
Cc1cc(C)c(/C=C/c2onc(C)c2S(=O)(=O)N2CCC(C(=O)N3CCN(c4ccccc4)CC3)CC2)c(C)c1 | · | · | · | – | · | ·
Cc1ccsc1/C=N/NC(=O)CO | – | – | – | – | – | –
COc1ccc([N+](=O)[O-])cc1NC(=O)CCS(=O)(=O)c1ccc(Br)cc1 | – | – | – | – | – | –
CCOC(=O)c1oc2ccccc2c1COC(=O)CNC(=O)c1cccc(C)c1 | – | – | – | – | – | –
CCCSc1ncc(Cl)c(C(=O)NCc2ccc(C)cc2)n1 | · | · | · | – | · | ·
CC1CCC(C(=O)c2c(O)c3ccccc3oc2=O)CC1 (stereo not drawn) | · | – | – | -100 | ? | –
Cc1ccc(C(=O)Nc2cc(C(F)(F)F)ccc2N2CCCCC2)cc1[N+](=O)[O-] | 13.1µM | – | – | – | – | –
C[C@H](NC(=O)CNC(=O)[C@@H](NC(=O)[C@H](Cc1ccccc1)NC(=O)CNC(=O)CNC[C@@H](N)Cc1ccccc1)[C@@H](C)O)C(=O)N[C@@H](CCCN=C(N)N)C(=O)N[C@@H](CCCCN)C(=O)N[C@@H](CO)C(=O)N[C@@H](C)C(=O)N[C@@H](CCCN=C(N)N)C(=O)N[C@@H](CCCCN)C(N)=O | · | – | · | · | · | –
CC(=O)Nc1c2c(nn1-c1cccc(Cl)c1)CS(=O)(=O)C2 | – | – | – | ? | – | –
N/C(=N\OC(=O)Cc1ccccc1)c1ccncc1 | – | – | – | – | – | –
CC(n1cnnn1)C12CC3CC(CC(C3)C1)C2 (stereo not drawn) | ? | – | 1.65µM | – | – | –
C=CC[C@@H](CC(=O)N(CCO)Cc1ccccc1)C(=O)N[C@H](COC(=O)[C@@H](CC=C)Cc1ccc(F)cc1)c1ccccc1 | · | · | · | – | 11µM | ·
CCC(C)Sc1cccc(-c2nc3ccc(Cl)cn3c2NCc2ccccc2)c1 (stereo not drawn) | 9.28µM | · | 10.4µM | · | – | ·
COc1ccc(N2CCN(CCCNC(=O)C(=O)c3c(C)[nH]c4ccccc34)CC2)cc1 | 5.2µM | – | ? | – | ? | –
SMILES | Pf growth 48h | Shiga inhibitor | Pf growth 96h | HCMV inh | HCV inh | Cycloheximide cs
O=C(Nc1ccc(N2CCN(c3ccc(F)cc3)CC2)c(C(=O)O)c1)c1cccs1 | · | · | · | – | · | ·
COc1cccc(CNC(=O)CN2C(=O)CCCc3ccccc32)c1OC | · | · | · | – | · | ·
Cc1ccc(S(=O)(=O)Nc2ccc(-c3nc4cc(NS(=O)(=O)c5ccc(C)cc5)ccc4o3)cc2)cc1 | · | – | 4.1µM | · | · | –
Cc1cc(-c2ccccc2)c(C#N)c(N)n1 | – | – | – | – | 7.94µM | –
COc1ccc2[nH]c(CN3CCN(CC=C(C)C)C(CCO)C3)c(C)c2c1 (stereo not drawn) | – | · | ? | – | – | –
CCN1CCN(CCCNC(=O)c2ccc(/C=C3/Oc4ccccc4N(Cc4cccc(C)c4)C3=O)cc2)CC1 | ? | – | ? | · | ? | –
O=C(NC(=S)NCCC1=CCCCC1)c1ccco1 | – | 107 | ? | – | – | 37
Cc1ccccc1OCCC(=O)Nc1ccc(N2CCOCC2)cc1N1CCOCC1 | ? | · | – | – | ? | ·
CCc1ccc(NS(=O)(=O)c2ccc3c(c2)oc(=O)n3C)cc1 | –[0.00184 µM] | – | – | ? | ? | –
CCOc1ccc(N(C(C)C(=O)Nc2cc(Cl)ccc2OC)S(C)(=O)=O)cc1 (stereo not drawn) | · | · | · | – | · | ·
CN(CCOc1ccccc1)C(=O)CCc1c[nH]c2ccccc12 | – | – | – | – | – | –
Fc1ccc(CCNCc2ccc(Br)cc2)cc1 | – | – | – | – | – | –
CC(=O)c1cccc(NC(=O)c2c(-c3ccccc3)c(-c3ccccc3)nn(C)c2=O)c1 | · | · | · | – | · | ·
c1ccc(COCCCc2cnc[nH]2)cc1 | · | – | · | · | · | –
CCOc1ccc2c(c1)NC(c1cccs1)=NC(c1ccc(F)cc1)=N2 | · | · | · | – | · | ·
COc1cccc(CNS(=O)(=O)c2cc(Br)ccc2Br)c1OC | · | · | · | – | · | ·
Fc1ccc(-c2csc(Nc3ccccn3)n2)c(F)c1 | – | 39.6 | – | – | ? | 45.9
O=C(OCC(=O)N1CCCCCC1)c1n[nH]c(=O)c2ccccc12 | – | – | – | – | – | –
O=C(COc1nncc2ccccc12)NCC(F)(F)F | – | – | – | – | – | –
Oc1ccc(-c2csc(Nc3ncccn3)n2)cc1O | – | 103 | – | – | 11µM | 33
COc1cc(NC(C)=O)ccc1NC(=O)c1cc2ccccc2o1 | – | – | 12µM | – | – | 16
N#Cc1ccccc1CSc1nc2ccc(NC(=O)c3ccccc3C(=O)O)cc2s1 | – | 79.4 | – | – | – | 27.3
COC(=O)C1(Cc2cc(-c3ccccc3)no2)CCN(C(=O)OC(C)(C)C)CC1 | – | 40 | – | ? | – | 27
Cc1nc2ccc(NC(=O)c3ccc([N+](=O)[O-])cc3)cc2[nH]1 | – | – | – | – | – | 14
Cc1ccc(-c2nc(CN(C)Cc3cccc4cnccc34)c(C)o2)s1 | ? | – | 13µM | -67 | ? | –

High-throughput results: PubChem, National Center for Advancing Translational Sciences (NCATS)
